# Assay results reported in the supplement of paper PMC4466140.
# What was measured:
# Assay in all cases: SPOT peptide array binding signal intensity (averaged, normalized) (arbitrary units (background-subtracted, floor 0; scale differs between SH3 domains)); higher = stronger binding of the SH3 domain to the peptide
# AgAbp1 = target: AgAbp1
# Method in brief: (§1)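 GST-fused SH3 domains, from four yeast species, were produced in E. coli BL21(DE3) and captured on glutathione Sepharose. Membranes of cellulose carrying synthetic 15-mer peptides, in which cysteines had been replaced by serines, were exposed to each domain at 10 μg/ml overnight at 4°C in TBS-based blocking buffer. After anti-GST antibody, an HRP anti-mouse secondary and luminol, spots were imaged and quantified using Genespotter. Binding signal is normalized and background-subtracted spot intensity, averaged over replicates, in arbitrary units that differ between domains.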
# AgBbc1 = target: AgBbc1
# Method in brief: as §1
# AgBem1-D1 = target: AgBem1-D1
# Method in brief: as §1
# AgBzz1-D1 = target: AgBzz1-D1
# Method in brief: as §1
# AgBzz1-D2 = target: AgBzz1-D2
# Method in brief: as §1
# AgCyk3 = target: AgCyk3
# Method in brief: as §1
# AgFus1 = target: AgFus1
# Method in brief: as §1
# AgHof1 = target: AgHof1
# Method in brief: as §1
# AgHse1 = target: AgHse1
# Method in brief: as §1
# AgLsb1 = target: AgLsb1
# Method in brief: as §1
# AgLsb4 = target: AgLsb4
# Method in brief: as §1
# AgMyo5 = target: AgMyo5
# Method in brief: as §1
# AgNbp2 = target: AgNbp2
# Method in brief: as §1
# AgRvs167 = target: AgRvs167
# Method in brief: as §1
# AgSho1 = target: AgSho1
# Method in brief: as §1
# AgSla1-D1-D2 = target: AgSla1-D1-D2
# Method in brief: as §1
# AgSla1-D3 = target: AgSla1-D3
# Method in brief: as §1
# CaAbp1-D1 = target: CaAbp1-D1
# Method in brief: as §1
# CaAbp1-D2 = target: CaAbp1-D2
# Method in brief: as §1
# CaBbc1 = target: CaBbc1
# Method in brief: as §1
# CaBem1-D1 = target: CaBem1-D1
# Method in brief: as §1
# CaBzz1-D1 = target: CaBzz1-D1
# Method in brief: as §1
# CaBzz1-D2 = target: CaBzz1-D2
# Method in brief: as §1
# CaCyk3 = target: CaCyk3
# Method in brief: as §1
# CaFus1 = target: CaFus1
# Method in brief: as §1
# CaHof1 = target: CaHof1
# Method in brief: as §1
# CaHse1 = target: CaHse1
# Method in brief: as §1
# CaLsb1 = target: CaLsb1
# Method in brief: as §1
# CaLsb4 = target: CaLsb4
# Method in brief: as §1
# CaMyo5 = target: CaMyo5
# Method in brief: as §1
# CaNbp2 = target: CaNbp2
# Method in brief: as §1
# CaRvs167 = target: CaRvs167
# Method in brief: as §1
# CaRvs167-3 = target: CaRvs167-3
# Method in brief: as §1
# CaSho1 = target: CaSho1
# Method in brief: as §1
# CaSla1-D1-D2 = target: CaSla1-D1-D2
# Method in brief: as §1
# CaSla1-D3 = target: CaSla1-D3
# Method in brief: as §1
# ScAbp1 = target: ScAbp1
# Method in brief: as §1
# ScBbc1 = target: ScBbc1
# Method in brief: as §1
# ScBem1-D1 = target: ScBem1-D1
# Method in brief: as §1
# ScBzz1-D1 = target: ScBzz1-D1
# Method in brief: as §1
# ScBzz1-D2 = target: ScBzz1-D2
# Method in brief: as §1
# ScCyk3 = target: ScCyk3
# Method in brief: as §1
# ScFus1 = target: ScFus1
# Method in brief: as §1
# ScHof1 = target: ScHof1
# Method in brief: as §1
# ScHse1 = target: ScHse1
# Method in brief: as §1
# ScLsb1 = target: ScLsb1
# Method in brief: as §1
# ScLsb2 = target: ScLsb2
# Method in brief: as §1
# ScLsb3 = target: ScLsb3
# Method in brief: as §1
# ScLsb4 = target: ScLsb4
# Method in brief: as §1
# ScMyo3 = target: ScMyo3
# Method in brief: as §1
# ScMyo5 = target: ScMyo5
# Method in brief: as §1
# ScNbp2 = target: ScNbp2
# Method in brief: as §1
# ScPex13 = target: ScPex13
# Method in brief: as §1
# ScRvs167 = target: ScRvs167
# Method in brief: as §1
# ScSho1 = target: ScSho1
# Method in brief: as §1
# ScSla1-D1-D2 = target: ScSla1-D1-D2
# Method in brief: as §1
# ScSla1-D3 = target: ScSla1-D3
# Method in brief: as §1
# SpAbp1-D1 = target: SpAbp1-D1
# Method in brief: as §1
# SpBbc1 = target: SpBbc1
# Method in brief: as §1
# SpBzz1-D1 = target: SpBzz1-D1
# Method in brief: as §1
# SpBzz1-D2 = target: SpBzz1-D2
# Method in brief: as §1
# SpCyk3 = target: SpCyk3
# Method in brief: as §1
# SpHof1 = target: SpHof1
# Method in brief: as §1
# SpHof1-2 = target: SpHof1-2
# Method in brief: as §1
# SpHof1-3 = target: SpHof1-3
# Method in brief: as §1
# SpHse1 = target: SpHse1
# Method in brief: as §1
# SpLsb1 = target: SpLsb1
# Method in brief: as §1
# SpLsb4 = target: SpLsb4
# Method in brief: as §1
# SpMyo1 = target: SpMyo1
# Method in brief: as §1
# SpNbp2 = target: SpNbp2
# Method in brief: as §1
# SpPex13 = target: SpPex13
# Method in brief: as §1
# SpRvs167 = target: SpRvs167
# Method in brief: as §1
# SpSla1-D1-D2 = target: SpSla1-D1-D2
# Method in brief: as §1
# SpSla1-D3 = target: SpSla1-D3
# Method in brief: as §1
binder,measurement,setting,value
TPEIPPPLPPKIMVH,SPOT peptide array binding signal intensity,AgAbp1,≤ 0
same,SPOT peptide array binding signal intensity,AgBbc1,≤ 0
same,SPOT peptide array binding signal intensity,AgBem1-D1,≤ 0
same,SPOT peptide array binding signal intensity,AgBzz1-D1,≤ 0
same,SPOT peptide array binding signal intensity,AgBzz1-D2,4.5
same,SPOT peptide array binding signal intensity,AgCyk3,≤ 0
same,SPOT peptide array binding signal intensity,AgFus1,≤ 0
same,SPOT peptide array binding signal intensity,AgHof1,631
same,SPOT peptide array binding signal intensity,AgHse1,822
same,SPOT peptide array binding signal intensity,AgLsb1,≤ 0
same,SPOT peptide array binding signal intensity,AgLsb4,232
same,SPOT peptide array binding signal intensity,AgMyo5,496
same,SPOT peptide array binding signal intensity,AgNbp2,≤ 0
same,SPOT peptide array binding signal intensity,AgRvs167,9.33
same,SPOT peptide array binding signal intensity,AgSho1,66
same,SPOT peptide array binding signal intensity,AgSla1-D1-D2,≤ 0
same,SPOT peptide array binding signal intensity,AgSla1-D3,≤ 0
same,SPOT peptide array binding signal intensity,CaAbp1-D1,6.5
same,SPOT peptide array binding signal intensity,CaAbp1-D2,≤ 0
same,SPOT peptide array binding signal intensity,CaBbc1,≤ 0
same,SPOT peptide array binding signal intensity,CaBem1-D1,≤ 0
same,SPOT peptide array binding signal intensity,CaBzz1-D1,≤ 0
same,SPOT peptide array binding signal intensity,CaBzz1-D2,≤ 0
same,SPOT peptide array binding signal intensity,CaCyk3,≤ 0
same,SPOT peptide array binding signal intensity,CaFus1,74
same,SPOT peptide array binding signal intensity,CaHof1,20.5
same,SPOT peptide array binding signal intensity,CaHse1,3420
same,SPOT peptide array binding signal intensity,CaLsb1,≤ 0
same,SPOT peptide array binding signal intensity,CaLsb4,1090
same,SPOT peptide array binding signal intensity,CaMyo5,25.5
same,SPOT peptide array binding signal intensity,CaNbp2,9
same,SPOT peptide array binding signal intensity,CaRvs167,29.8
same,SPOT peptide array binding signal intensity,CaRvs167-3,≤ 0
same,SPOT peptide array binding signal intensity,CaSho1,124
same,SPOT peptide array binding signal intensity,CaSla1-D1-D2,≤ 0
same,SPOT peptide array binding signal intensity,CaSla1-D3,≤ 0
same,SPOT peptide array binding signal intensity,ScAbp1,≤ 0
same,SPOT peptide array binding signal intensity,ScBbc1,≤ 0
same,SPOT peptide array binding signal intensity,ScBem1-D1,≤ 0
same,SPOT peptide array binding signal intensity,ScBzz1-D1,≤ 0
same,SPOT peptide array binding signal intensity,ScBzz1-D2,11
same,SPOT peptide array binding signal intensity,ScCyk3,≤ 0
same,SPOT peptide array binding signal intensity,ScFus1,≤ 0
same,SPOT peptide array binding signal intensity,ScHof1,722
same,SPOT peptide array binding signal intensity,ScHse1,≤ 0
same,SPOT peptide array binding signal intensity,ScLsb1,109
same,SPOT peptide array binding signal intensity,ScLsb2,≤ 0
same,SPOT peptide array binding signal intensity,ScLsb3,6940
same,SPOT peptide array binding signal intensity,ScLsb4,376
same,SPOT peptide array binding signal intensity,ScMyo3,611
same,SPOT peptide array binding signal intensity,ScMyo5,380
same,SPOT peptide array binding signal intensity,ScNbp2,2
same,SPOT peptide array binding signal intensity,ScPex13,1210
same,SPOT peptide array binding signal intensity,ScRvs167,525
same,SPOT peptide array binding signal intensity,ScSho1,1610
same,SPOT peptide array binding signal intensity,ScSla1-D1-D2,≤ 0
same,SPOT peptide array binding signal intensity,ScSla1-D3,≤ 0
same,SPOT peptide array binding signal intensity,SpAbp1-D1,≤ 0
same,SPOT peptide array binding signal intensity,SpBbc1,0.5
same,SPOT peptide array binding signal intensity,SpBzz1-D1,68
GDHPKGPPPPPPPPD,SPOT peptide array binding signal intensity,CaNbp2,≤ 0
same,SPOT peptide array binding signal intensity,CaRvs167,0.333
same,SPOT peptide array binding signal intensity,CaRvs167-3,1
same,SPOT peptide array binding signal intensity,CaSho1,≤ 0
same,SPOT peptide array binding signal intensity,CaSla1-D1-D2,≤ 0
same,SPOT peptide array binding signal intensity,CaSla1-D3,≤ 0
same,SPOT peptide array binding signal intensity,ScAbp1,≤ 0
same,SPOT peptide array binding signal intensity,ScBbc1,≤ 0
same,SPOT peptide array binding signal intensity,ScBem1-D1,≤ 0
same,SPOT peptide array binding signal intensity,ScBzz1-D1,1030
same,SPOT peptide array binding signal intensity,ScBzz1-D2,≤ 0
same,SPOT peptide array binding signal intensity,ScCyk3,≤ 0
same,SPOT peptide array binding signal intensity,ScFus1,≤ 0
same,SPOT peptide array binding signal intensity,ScHof1,≤ 0
same,SPOT peptide array binding signal intensity,ScHse1,16
same,SPOT peptide array binding signal intensity,ScLsb1,≤ 0
same,SPOT peptide array binding signal intensity,ScLsb2,≤ 0
same,SPOT peptide array binding signal intensity,ScLsb3,≤ 0
same,SPOT peptide array binding signal intensity,ScLsb4,≤ 0
same,SPOT peptide array binding signal intensity,ScMyo3,1170
same,SPOT peptide array binding signal intensity,ScMyo5,1020
same,SPOT peptide array binding signal intensity,ScNbp2,3
same,SPOT peptide array binding signal intensity,ScPex13,7.63e-06
same,SPOT peptide array binding signal intensity,ScRvs167,≤ 0
same,SPOT peptide array binding signal intensity,ScSho1,≤ 0
same,SPOT peptide array binding signal intensity,ScSla1-D1-D2,≤ 0
same,SPOT peptide array binding signal intensity,ScSla1-D3,≤ 0
same,SPOT peptide array binding signal intensity,SpAbp1-D1,≤ 0
same,SPOT peptide array binding signal intensity,SpBbc1,≤ 0
same,SPOT peptide array binding signal intensity,SpBzz1-D1,67
same,SPOT peptide array binding signal intensity,SpBzz1-D2,2
same,SPOT peptide array binding signal intensity,SpCyk3,≤ 0
same,SPOT peptide array binding signal intensity,SpHof1,≤ 0
same,SPOT peptide array binding signal intensity,SpHof1-2,≤ 0
same,SPOT peptide array binding signal intensity,SpHof1-3,≤ 0
same,SPOT peptide array binding signal intensity,SpHse1,1
same,SPOT peptide array binding signal intensity,SpLsb1,≤ 0
same,SPOT peptide array binding signal intensity,SpLsb4,≤ 0
same,SPOT peptide array binding signal intensity,SpMyo1,1570
same,SPOT peptide array binding signal intensity,SpNbp2,18.5
same,SPOT peptide array binding signal intensity,SpPex13,≤ 0
same,SPOT peptide array binding signal intensity,SpRvs167,≤ 0
same,SPOT peptide array binding signal intensity,SpSla1-D1-D2,≤ 0
same,SPOT peptide array binding signal intensity,SpSla1-D3,≤ 0
